# Hit rate of the full screen: of about 13,000 compounds, about 3,200 (25%) showed an effect of 50% or more. The list shows a part of the results.
# System: P. falciparum stage V gametocytes
# Set-up: BacTiter-Glo ATP luminescence viability of purified stage V gametocytes in 384-well plates, per cent inhibition versus DMSO
# Conditions: 48 h, 5 µM; inhibitor
row,Structure (SMILES),% Inhibition [%]
1,COc1cccc(CN2CCC(CCOC(c3ccccc3)c3ccccc3)CC2)c1O [TCMDC-136041],-8.929
2,COc1ccc(NC(=O)/C=C/c2ccc(-c3ccc(-c4noc(C)n4)cc3)cc2)cc1OCCN(C)C [TCMDC-138985],62.93
3,c1ccc(-c2cc(NCCCCCCCCNc3cc(-c4ccccc4)nc4ccccc34)c3ccccc3n2)cc1 [TCMDC-137983],96.95
4,CC(C)Oc1ccc(C=CC(=O)Nc2noc3ccccc23)cc1 [TCMDC-125292],41.66
5,Cc1cc(CN2CC[C@H](NC(=O)c3ccc(Cl)c(Cl)c3)C2)ccc1OCCCN(C)C [TCMDC-140278],26.92
6,Cc1ccc(Nc2nc(N/N=C/c3ccccc3[N+](=O)[O-])nc(Nc3ccc([N+](=O)[O-])cc3)n2)cc1C [TCMDC-124207],32.01
7,CCCNC(=O)C1Cc2c([nH]c3cc(Br)ccc23)C2(CCN(CCc3ccccc3)CC2)N1 (stereo not shown) [TCMDC-141260],-73.32
8,Nc1nc(N)c2nc(C3CC=CCC3)c(N)nc2n1 (stereo not drawn) [TCMDC-141989],6.679
9,COc1ccc(-c2nc3c4cc(I)ccc4c4ccccc4c3[nH]2)cc1 [TCMDC-124198],-15.52
10,CCn1ncc2c(NC3CCOCC3)c(CNC(=O)c3ccnn3C)c(C)nc21 [TCMDC-136560],97.63
11,CN(C)CCCNc1ncnc2c1[nH]c1ccc(Br)cc12 [TCMDC-124583],-18.04
12,O=C(Nc1ccc(Br)cc1)N(CCN1CCOCC1)CC(O)COCc1ccc(F)cc1 (stereo not drawn) [TCMDC-141489],29.66
13,COc1ccc2nccc([C@@H](O)CN3CCC(NC(=O)c4ccc(OC)c(N)c4)CC3)c2c1 [TCMDC-140772],8.441
14,FC(F)(F)c1ccc(-c2cncc(-c3ccc(C(F)(F)F)cc3)n2)cc1 [TCMDC-138711],-27.18
15,N#Cc1ccc2c(c1)CCN(CCCn1c(-c3ccc4ccccc4c3)nc3ccncc31)CC2 [TCMDC-135551],19.09
16,NC[C@H](CC1CCCCC1)NC(=O)c1ccc(-c2ccnc3[nH]ccc23)s1 [TCMDC-134150],38.45
17,COc1cccc(C(=O)NCc2cccs2)c1OCc1ccccc1 [TCMDC-141234],8.01
18,Cc1cccc2nc(-c3ccc(-c4cccc(CNCc5cnn(-c6ccccc6)n5)c4)s3)[nH]c12.O=C(O)C(F)(F)F [TCMDC-132972],-22.07
19,CCCNC(=O)C1CCN(C(c2ccccc2)c2ccc(Cl)c(Cl)c2)CC1 (stereo not drawn) [TCMDC-135517],-34.35
20,CCCCCCN1CCC(NCc2cccc(-n3ccnc3)c2)CC1 [TCMDC-141664],11.65
21,COc1ccc2nccc([C@@H](O)CN3CCC(NCCOc4ccccc4C(F)(F)F)CC3)c2c1 [TCMDC-140713],37.87
22,CN1CCC(N(Cc2ccc(-c3ccc(C(F)(F)F)cc3)cc2)C(=O)Cn2cc(Cc3cnn(C)c3)c(=O)nc2SCc2cccc(F)c2F)CC1 [TCMDC-141337],106.7
23,Cc1cc(O)c(CN(C)Cc2ccc3c(c2)OCCO3)cc1C(C)C [TCMDC-124884],16.52
24,Cc1ccc(Nc2nc(N/N=C/c3cccc([N+](=O)[O-])c3)nc(Nc3ccccc3)n2)c(C)c1 [TCMDC-124206],1.923
25,O=C(/C=C/c1ccc(Cl)c(Cl)c1)NCCCCCN1CCC(NC(=O)Nc2cc(Cl)nc(Cl)c2)CC1 [TCMDC-135889],-21.96

row,Structure (SMILES),% Inhibition [%]
1,COc1ccc(-c2ccc(NC(=O)c3cccs3)cc2)cc1CN1CCCN(C)CC1 [TCMDC-132509],-9.366
2,Cn1nccc1C(=O)NCCNCc1ccc(-c2ccc(-c3nc4cc(F)ccc4[nH]3)cc2)cc1.O=C(O)C(F)(F)F [TCMDC-133012],-30.72
3,O=C(NCCc1ccccc1)N(Cc1ccc(-c2cccc(CN3CCNCC3)c2)cc1)C1CCN(Cc2ccccc2)CC1 [TCMDC-139635],105.4
4,Cc1cc(NN=CC=Cc2ccccc2)c2ccccc2n1 [TCMDC-142074],-83.64
5,Cc1cccc2[nH]c(-c3ccc(-c4cccc(CNCc5cccc(N)c5)c4)cc3)nc12 [TCMDC-132934],83.13
6,C[C@H](NC(=O)c1c(CN2CCC(NC(=O)CC(C)(C)C)CC2)c(-c2cccs2)nc2ccccc12)C1CCCCC1 [TCMDC-141792],25.58
7,CC1CCN(C(=O)C(Cc2c[nH]c3ccccc23)NS(=O)(=O)c2ccc(Cl)cc2)CC1 (stereo not drawn) [TCMDC-124494],54
8,CN(C)CCCSc1ccccc1NC(=O)C=Cc1ccccc1 [TCMDC-125843],7.207
9,CN1CCC(C(=O)Nc2cccc(-c3ccc(-c4nc5ccc(F)cc5[nH]4)cc3)c2)CC1 [TCMDC-132185],12.21
10,COc1ccc2nccc([C@@H](O)CN3CCC(NC(=O)c4ccc(Oc5ccccc5)cc4)CC3)c2c1 [TCMDC-141028],-18.23
11,CCc1ccc(Cc2cnc3nc(N)nc(N)c3c2C)cc1 [TCMDC-137686],14.74
12,OC(CNCc1ccccc1OCc1ccccc1)c1cc(C(F)(F)F)cc(C(F)(F)F)c1 (stereo not drawn) [TCMDC-140300],-49.16
13,CCOc1ccc(C2CCN(CCCCNC(=O)c3ccc(NC(=O)c4ccc(Cl)cc4)cc3)CC2)c(CC)c1 [TCMDC-138357],26.78
14,COc1ccc(C2CC(=O)C3=C(C2)NC(C)=C(C(=O)OC2CCCC2)C3c2cccc(O)c2)cc1OC (stereo not drawn) [TCMDC-125638],22.13
15,CCCN1CCN(c2ccccc2NS(=O)(=O)c2ccc(C(=O)Nc3ccc(Cl)cc3)cc2)CC1 [TCMDC-136350],1.888
16,O=c1cc(NCCCNCc2cc(F)cc(C(F)(F)F)c2)[nH]c2ccccc12 [TCMDC-139726],25.21
17,C=Cc1ccccc1C1(O)CCN(CCCCNC(=O)c2ccc(-c3ccc(C#N)cc3)cc2)CC1 [TCMDC-135786],28.95
18,Cc1cc(Nc2ccc(C)c(Cl)c2)n2ncnc2n1 [TCMDC-123501],-28.24
19,COCCOC(=O)C(=O)c1c(-c2ccccc2)c(-c2ccc(OC)c(OC)c2)c2c3cc(OC)c(OC)cc3ccn12 [TCMDC-125087],52.27
20,O=C(O)C(F)(F)F.c1cc(-c2ccc(CNCCc3ccncc3)cc2)cc(-c2nc3ccccc3[nH]2)c1 [TCMDC-132553],67.12
21,Cc1ccc(S(=O)(=O)N2CCN(C(=O)c3cc(-c4ccccc4)n[nH]3)CC2)cc1 [TCMDC-124401],-51.82
22,O=C(c1cc(-c2cccs2)[nH]n1)N1CCN(S(=O)(=O)c2ccc(Cl)cc2)CC1 [TCMDC-124702],54.51
23,O=C(c1ccc(Cl)c(Cl)c1)N1CCc2c([nH]c3ccccc23)C1CN1CCCC1 (stereo not drawn) [TCMDC-139011],81.19
24,O=C(NC1CCCCCC1)C1CCCN(C(=O)c2ccc(O)c(-c3ccc(Cl)c(Cl)c3)c2)C1 (stereo not shown) [TCMDC-140888],23.53
